Laboratory results reported in PubChem BioAssay AID602289 (National Center for Advancing Translational Sciences (NCATS), 2012).
In all, about 2,400 compounds went through this assay and about 40 (2%) were called active. Another 1% or so got no clear call; they are omitted.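 The calls were made as follows: active = inhibition at or above 60%; inconclusive = inhibition from 0% up to below 60%; inactive = no inhibition observed.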 The sample as a whole holds a higher share of actives than the screen did.

test: qHTS Assay for Small Molecule Inhibitors of Mitochondrial Division or Activators of Mitochondrial Fusion: Hit Validation in Malachite Green Assay; settings: purified GTPase, malachite green phosphate release, A650; stronger effect = higher value;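 as to inhibition: plate controls were DMSO wells with GTPase for no effect and protein-free buffer wells for full effect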
Text: The budding yeast S. cerevisiae is a powerful system to study mitochondrial fusion. Unlike other organisms, yeast cells without functional mitochondrial DNA (mtDNA) can be propagated and studied as long as they maintain a mitochondrial compartment and are provided with a fermentable carbon source. When mitochondrial fusion is blocked in yeast, mitochondrial tubules rapidly fragment and division continues unopposed. Under conditions where fusion is compromised in mammalian cells, nearly identical changes in mitochondrial structure have been observed. Thus, these findings indicate that steady state mitochondrial structure in cells is a characteristic and specific indicator of fusion activity. Mounting evidence has pointed to a connection between mitochondrial dynamics and apoptosis in mammalian cells. These studies indicate that in mammalian cells mitochondrial dynamics are more integrated into cellular processes than in yeast cells and have evolved not only to distribute the organelle but also to aid in the regulation of cellular homeostasis. Mitochondrial fusion proteins attenuate apoptosis by inhibiting the release of cytochrome c from mitochondria, in part by controlling cristae structures. Thus, small molecules that inhibit mitochondrial fusion may promote apoptosis and potentially act as novel chemotherapeutics and stimulation of apoptosis has become an attractive target of anti-cancer therapies. To identify inhibitors of mitochondrial division, we exploit the growth phenotypes of mitochondrial fusion-defective mutants. The temperature sensitive fusion alleles, such as fzo1-1 and mgm1-5, cause mitochondrial membranes to fragment in cells under non-permissive conditions and cells lose mtDNA, and are unable to grow in the presence of non-fermentable carbon source glycerol. Inhibiting mitochondrial division rescues growth. The hits were tested by the assay provider in a malachite green assay. NIH Chemical Genomics Center [NCGC] NIH Molecular Libraries Probe Production Centers Network [MLPCN] MLPCN Grant: MH081279 Assay Submitter (PI): Jodi M. Nunnari
Malachite Green Reagent Malachite Green carbinol base- Aldrich 229105 Ammonium molybdate - Sigma A7302 For 100 mL Malachite Green reagent in 1N HCl 16 mL conc. HCL + 32 mL H20 = 48 mL 4N HCl 34 mg malachite green base into 40 mL 1N HCl (10 mL 4N HCl + 30 mL H20) 1 g ammonium molybdate in 15 mL 4N HCl Mix Solutions together. Bring up to […] with H2O. Filter using a 0.2 um tissue culture filter unit (has plastic bottle attached) store at 4 masculine C. (Avoid Glassware/Plastics washed in detergent. Mix solutions in 50 mL conical vials.) For 20 uL reaction volume 1.0 uL Test Drug or DMSO: Added first to each well […]: 25 mM Hepes/Pipes pH 7.0 (H/P) 2.0 uL: 50 mM MgCl2 (final 5mM) 2.32 uL: 1 M NaCl (with contributing protein salt, Final = 150mM) 13.4 uL per reaction. Can be mixed in larger volume (Mini Master Mix) 1.6 uL: Protein 7.5 uM or Protein Freezing Buffer. (Final = 0.6uM) After Protein Added to mini Master Mix, 15ul Total Master Mix added to each well with drug. 4 uL: 500 uM GTP (Final = 100uM), Dilute with 25 mM H/P, store on ice. 20 uL Total Volume Make Master Mix: (Calculate desired reactions and add a few for multi-channel pipetting volume). Multiply the number of desired reactions by 13.4 uL for total Mini Master volume. Multiply the number of desired reactions by 1.6 uL for total Protein volume. Mix, and keep on ice until added to wells. Add 15 uL of Master Mix to each reaction well, incubate with drug for 10 min. For Positive (No Drug) controls add 15 uL Master Mix to wells with only 1 uL DMSO. Make PFB (Protein Freezing Buffer) (no Protein) Master Mix. Multiply the number of desired reactions by 13.4 uL for total Mini Master volume. Multiply the number of desired reactions by 1.6 uL for total PFB volume. Mix, and keep on ice until added to wells Add 10 uL of PFBMaster Mix to each Phosphate Standards well, and 15 uL to each negative control well with DMSO. […]

SMILES	inhibition
Cc1ccc2c(=O)cc(C(=O)NCc3ccccc3)oc2c1C	inactive
CCSc1nnc(NC(=O)c2ccccc2C)s1	inactive
Cc1cccn2c(=O)c(/C=C(\C#N)C(=O)NCc3ccco3)c(N3CCCCC3)nc12	inactive
CC(=O)c1cccc(NC(=O)c2ccc(-c3ccccc3[N+](=O)[O-])o2)c1	inactive
COc1ccc(Br)cc1/C=C/C(=O)Nc1ccc(C)cc1	inactive
Cc1ccc2c(nc3s/c(=C\c4ccc(-c5ccccc5C(=O)O)o4)c(=O)n32)c1C	86.5% (active)
O=C(c1cc(COc2cccc3cnccc23)on1)N1CCC(c2ccccc2Cl)C1 (stereo unspecified)	inactive
CCOC(=O)c1c(NC(=O)COc2ccccc2F)sc2c1CC(C)(C)NC2(C)C	inactive
CCCc1c(C)nc2ccccc2c1SCCC#N	84.5% (active)
COCCCNc1nc2ccccc2nc1NS(=O)(=O)c1cccc(Cl)c1	inactive
CCC(C)c1ccc(N(CC(=O)NC(C)(C)C)C(=O)CNC(=O)c2cccs2)cc1 (stereo unspecified)	inactive
COc1ccc(C(=O)Nc2cc3c(cc2N2CCCCC2)n(C)c(=O)n3C)cc1OC	inactive
CC(C)(C)c1ccc2c(c1)OC(C(=O)N/N=C\c1ccccn1)CO2 (stereo unspecified)	66% (active)
N#CC(Sc1ccccn1)c1ccc(Cl)cc1 (stereo unspecified)	65.5% (active)
O=C(Nc1cccc(-c2nc3ccccc3s2)c1)c1cccs1	inactive
Cc1ccc(C(=O)c2c(NC(=O)c3ccccc3C)sc(C)c2C)cc1	inactive
CCCCc1c(C)nc2ccccc2c1SCCC#N	73.5% (active)
COc1ccc(-c2nn(-c3ccccc3)cc2/C=N/Nc2ccc3ccccc3n2)cc1OC	inactive
O=C(c1cn(Cc2ccccc2)nc1-c1ccc(Cl)cc1)N1CCN(c2ccccn2)CC1	inactive
COc1c(C)cc(Br)cc1C(=O)Nc1cccc(NC(=O)c2ccco2)c1	inactive
O=C(Oc1c(Cl)cc(Cl)c2cccnc12)c1ccco1	67.8% (active)
COc1ccc(C(=O)Nc2nc(-c3cccs3)cs2)cc1	inactive

SMILES	inhibition
COc1ccc(/C(N)=N/OC(=O)C2CCC(=O)N2S(=O)(=O)c2ccc(C)cc2)cc1 (stereo unspecified)	inactive
Cc1c(Cl)c([N+](=O)[O-])nn1Cc1ccc(C(=O)Nc2ccc(Cl)cn2)o1	inactive
CC1=C(C)CC(C(=O)NNC(=O)c2csc3c2CCC(C(C)(C)C)C3)C(C(=O)O)C1 (stereo unspecified)	inactive
Cc1cc2c(cc1C)CSC(c1ccccc1O)SC2	inactive
C=CCSc1nc(N)c(C#N)c(-c2ccc(C)cc2)c1C#N	inactive
COC(=O)c1sc2nc(C)nc(SCC(=O)C(C)(C)C)c2c1C	inactive
O=S(=O)(Nc1cccc2c1CCCC2)c1ccc(Cl)cc1	inactive
O=C(CCc1ccc(Oc2cc([N+](=O)[O-])cc([N+](=O)[O-])c2)cc1)Nc1cccc(Cl)c1	inactive
COc1cc(OC)cc(-c2c(-c3cccs3)c3cc(-c4ccn[nH]4)ccc3n2C)c1	inactive
CCNC(=O)C(=O)N/N=C/c1cc([N+](=O)[O-])ccc1O	78.8% (active)
CCCCCCSc1ccc([C@@H]2[C@@H]3C(=O)N(C)C(=O)[C@@H]3[C@]3(C(=O)OC)CCCCN23)cc1OC	inactive
O=C(COc1cc2oc(=O)cc(-c3ccccc3)c2cc1Cl)NCc1ccccn1	inactive
COc1cccc(NC(=O)CN(C)C(=O)c2sc3cc(Cl)ccc3c2Cl)c1	inactive
N/C(=N\OC(=O)c1ccccc1Cl)c1ccc(Cl)cc1	inactive
COc1cccc(COc2ccc3ccc(=O)oc3c2)c1	inactive
O=C(/C=C/c1ccc(Cl)cc1)N(c1ccccn1)C1CCCCC1	inactive
O=[N+]([O-])c1ccc(O)c(P(=O)(c2ccccc2)c2ccccc2)c1	inactive
COc1ccc(-c2ccc(-c3nc4ccc(C)cn4c3NC3CCCCC3)cc2OC)cc1	inactive
O=C(O)c1ccccc1CSc1nc2ccccc2n1Cc1ccccc1C(=O)O	inactive
Clc1ccc(-c2nnc3sc(Cc4cccs4)nn23)cc1	inactive
CCN(CC)C(=O)CSc1nc2cc3c(cc2c(=O)n1CCCCCC(=O)NCc1ccc(OC)cc1)OCO3	inactive
O=C(c1ccc(COc2ccc(Cl)cc2)o1)N1CCN(Cc2ccc3c(c2)OCO3)CC1	inactive

SMILES	inhibition
Cc1cccc(-c2nc(CS(=O)CC(=O)NC(C)CCc3ccccc3)c(C)o2)c1 (stereo unspecified)	inactive
O=C(/C=C/c1cccs1)N1CCC2(CC1)Oc1ccc(Cl)cc1C(=O)C21CC(c2cccnc2)=NO1 (stereo unspecified)	inactive
Fc1cccc(CNc2ncnc3ccc(-c4ccc5c(c4)OCO5)cc23)c1	inactive
O=C(c1cc(S(=O)(=O)N2CCN(c3ccccc3)CC2)ccc1Cl)N1CCCCCCC1	inactive
CCCc1ccc(-c2csc(NC(=O)C3=COCCO3)n2)cc1	inactive
Cc1ccc(NCc2n[nH]c(=S)n2-c2cccc(Cl)c2)cc1	inactive
COc1ccc(Cl)cc1NC(=O)CN(C)C(=O)c1cc2c(F)cccc2s1	inactive
Cc1cc(SCC(=O)c2ccc(Cl)cc2)nc(=O)[nH]1	96.8% (active)
O=C(CCNC(=O)c1ccccc1Cl)Nc1ccc(Cl)c(C(F)(F)F)c1	inactive
Cc1ccc(Cl)cc1N1CCN(C(=O)c2noc(C)c2[N+](=O)[O-])CC1	inactive
Cc1ccc(C)c(NC(=O)c2ccccc2Sc2ccc([N+](=O)[O-])cc2Cl)c1	inactive
Cc1ccc(S(=O)(=O)NC23CC4CC(CC(C4)C2)C3)cc1	inactive
O=C(COc1ccccc1-c1ccccc1)NCc1cccc(Cl)c1	inactive
COC(=O)c1cc2c(ccn2-c2ccc(F)cc2)n1Cc1ccc(OC(C)=O)cc1	inactive
Cc1nc(CS(=O)(=O)c2ccc(Cl)cc2)cc(Sc2ccccc2Cl)n1	inactive
CCc1nnc(NC(=O)C2c3ccccc3Oc3ccccc32)s1	inactive
CC(C)n1c(O)c(N=NC(=O)C2COc3ccccc3O2)c2ccccc21 (stereo unspecified)	inactive
Cc1csc(NC(=O)C(C)Oc2ccc(Br)cc2)n1 (stereo unspecified)	inactive
CCOC(=O)c1c(NC(=O)c2ccccc2Cl)sc2c1CCc1ccccc1-2	102% (active)
COc1ccc(Nc2ncc(C(=O)N3CCN(Cc4ccccc4)CC3)c3ccccc23)cc1	inactive
CNC(=O)c1ccsc1NC(=O)C1CCN(S(=O)(=O)c2ccc(Cl)s2)CC1	inactive
COc1cccc(C(Nc2ccccn2)c2c(NC(=O)c3ccco3)sc(C)c2C)c1 (stereo unspecified)	inactive
